# HCMV antiviral: blocks human cytomegalovirus replication | activity change, negative = inhibition, % at 57.5 µM | HFF cells, HCMV-luciferase reporter, 72 h; active compounds read low | AID 1259415 | actives 4.5% (n = 410,000); in the data active means activity change below about -60%; inconclusive means no clear call, values can overlap the other calls; inactive means above about -39%
#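 Two-dose cell screen: HFF monolayers treated with compounds and infected with luciferase-expressing HCMV at 1 PFU/cell, 72 h at 37C, then lysed for luciferase measurement.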
# Lassa entry inh: blocks Lassa virus binding to or entry into cells. Lassa virus pseudotype entry inhibition, cell reporter. Potency, µM (series often up to 37.9 µM), usual class: inhibitors. actives 1.2% (n = 300,000). AID 540256; calls by dose curve; tested in HEK293 cells; further: nearly all actives have a fitted effect of over 50% in size
# HCV inhibitor: inhibitors of hepatitis C virus infection. Huh7.5.1 HCVcc-Cre infection, luciferase reporter, 44 h. Potency, µM (series often up to 41.8 µM), hits mostly inhibitors. actives 3.4% (n = 340,000); active means well fitted inhibition curve with a large enough effect; inconclusive means small, poorly fitted or top-dose-only effect, or another doubt; inactive means no such curve, though single readings can be large or run the other way
#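 After 44 h co-culture of compound, cells and HCVcc-Cre (~0.5 moi), substrate is added for 15 min at room temperature and luciferase measured over 15 sec. Cells were seeded at 1,000/well and pre-cultured 4 h.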
# Vaccinia mCherry: inhibitors of vaccinia virus infection (mCherry reporter signal); Vaccinia virus mCherry reporter infection, fluorescence; Potency, µM (highest dose often 36.5 µM), usual class: inhibitors; actives 0.63% (n = 310,000); AID 720579; calls by dose curve; tested in A549 cells; further: nearly all actives have a fitted effect of over 35% in size
# MARV entry inh: Marburg virus entry inhibition; Marburg virus pseudotyped entry inhibition, cell reporter; Potency, µM (doses to about 37.8 µM), actives largely listed as inhibitors; actives 1.8% (n = 300,000); calls by dose curve; tested in HEK293 cells
# VACV Venus inh: vaccinia inhibition (Venus reporter); Vaccinia virus Venus reporter expression, fluorescence; Potency, µM (titrated, usually from 36.5 µM), usual class: inhibitors; actives 0.46% (n = 330,000); AID 720580; calls by dose curve; tested in A549 cells; further: nearly all actives have a fitted effect of over 30% in size
# Numbers stand for hits; . = inactive; ? = inconclusive; / = no result given; ! = not confirmed by another sample; [ ] = another dose, or the depositor's remark. Hits are enriched below; roughly 7.8% of the tested compounds scored in any of these assays.
SMILES,HCMV antiviral,Lassa entry inh,HCV inhibitor,Vaccinia mCherry,MARV entry inh,VACV Venus inh
CCOC(=O)N1CCC(N(C(=O)Nc2ccc(Cl)c(Cl)c2)C(C)CC)CC1 (stereo not given),?,?,10µM!,.,?,.
O=[N+]([O-])c1cccc(CN2CCN(Cc3ccc(Br)cc3)CC2)c1,-74,/,22µM,/,/,/
Cc1ccc(NC(=O)Cn2cc(S(=O)(=O)N3CCCC3)c(S(=O)(=O)N3CCCC3)c2)c(C)c1,.,.,/,.,/,.
Cc1cc2c(c(=O)o1)[C@H]1O[C@](c3ccsc3)(Cc3ccccc31)O2,/,/,/,/,.,/
Cn1cc(S(=O)(=O)N2CCc3ccccc32)cc1C(=O)NC(C)(C)C,-79,/,?,.,/,.
COc1ccc(-c2nc(CNS(=O)(=O)c3ccc(C)cc3)cs2)cc1,.,?,/,.,?,.
COC(=O)C1=C(c2ccc(-c3ccccc3)c(F)c2)C[C@@H]2CC[C@H]1N2C(=O)NC1CC1,.,/,10µM,.,/,.
Cc1ccccc1-n1c(/C=C/c2ccc(O)cc2)nc2ccccc2c1=O,-92,?,/,.,/,.
COc1ccc(-c2cc3ccccc3oc2=O)cc1NC(=O)c1ccc([N+](=O)[O-])o1,-66,.,?,11µM,.,?
CCc1cccc(NC(=O)Cn2c(=O)n(-c3ccccc3C)c(=O)c3c2c2cc(C)ccc2n3C)c1,.,.,/,.,/,.
CCNC(=O)CC1C(=O)N(CC)C(=S)N1NC(=O)c1ccc(Cl)cc1 (stereo not given),.,.,.,/,.,/
COc1ccc(-c2c[n+]3c4n2CCCCC4=C(c2ccc(Br)cc2)C3)cc1,-100,.,?,.,?,.
C=Cc1c(C)c2cc3[nH]c(cc4nc(cc5nc(cc1[nH]2)C(C)=C5CCC(=O)O)C(CCC(=O)O)=C4C)c(C)c3C=C,.,?,.,.,7.94µM!,.
Cc1ccc(-n2c(/C=C/c3ccc(Br)s3)nc3ccccc3c2=O)cc1C,-65,?,/,.,/,.
CCOC(=O)CCC(=O)Nc1nnc2n1CCS2,.,.,/,.,/,.
CCOC(=O)CCNC(=O)N1CCN(S(=O)(=O)c2ccc3c(ccn3C)c2)CC1,.,.,/,.,/,.
Cc1cnc(C)c(-c2ccc(F)c3c2OC(CNC(=O)/C=C/c2cccs2)C3)n1 (stereo not given),/,/,/,.,/,.
COc1ccc(NC(=O)C(NC(=O)Cc2cccs2)c2ccc(C)cc2)cc1 (stereo not given),.,.,.,.,.,.
CCN1C(=S)NC(c2ccccc2)C(C(=O)OC)=C1C (stereo not given),/,/,/,/,.,/
CCn1cc([N+](=O)[O-])c(C(=O)N2N=C3/C(=C/c4cccs4)CCCC3C2c2cccs2)n1 (stereo not given),.,?,10µM,/,.,/
COCCN=C1NN=C(c2ccc(NC(C)=O)cc2)CS1,-67,/,.,.,.,.
CN(C)c1ccc(CNCCC(Cc2ccccc2)c2ccco2)cc1 (stereo not given),?,?,?,?,15µM,.
CS(=O)(=O)N1CCN(c2ccccc2NC(=O)c2ccc([N+](=O)[O-])o2)CC1,-83,?,11µM,.,?,.
Cc1cn(C)c(CC(=O)NCc2ccccc2Cl)c1C(=O)O,.,.,/,.,/,.
CN(C)S(=O)(=O)c1cccc(NC(=O)CCSc2ccc(Cl)cc2)c1,?,10µM,10µM,.,?,.
SMILES,HCMV antiviral,Lassa entry inh,HCV inhibitor,Vaccinia mCherry,MARV entry inh,VACV Venus inh
O=C(CNC(=O)OCc1ccccc1)Nc1ccc(Br)cc1C(=O)c1ccccc1Cl,.,.,8.91µM,.,?,.
O=C1NC2(CCCCC2)C(=O)N1Cc1cccc(C(F)(F)F)c1,-103,.,.,/,.,/
CCc1c(C)c(C#N)c2nc3ccccc3n2c1Nc1cccc(C(F)(F)F)c1,.,.,/,.,.,.
O=c1[nH]sc2cc(F)ccc12,-98,.,?,.,?,.
CC(=O)Nc1cccc(NC(=O)CSc2ccc(-c3sc(-c4ccccc4)nc3C)nn2)c1,.,?,/,?,/,.
CN1CCN(c2ccccc2NC(=O)c2ccc(-c3cccc([N+](=O)[O-])c3)o2)CC1,.,?,5.6µM,.,?,?
O=S1(=O)CCS(=O)(=O)C1c1ccccc1,.,?,.,11µM,?,?
O=C(NCC1Cc2cc(F)cc(-c3cnccn3)c2O1)c1cccc(Cl)c1 (stereo not given),/,/,/,.,/,.
S=C(NCc1ccccc1)NNc1nc2ccccc2[nH]1,-70.1,?,.,.,?,.
CN(Cc1ccccc1)C(=O)C1CCC(CNS(=O)(=O)c2ccc3c(c2)CCCC(=O)N3)CC1 (stereo not given),.,.,/,.,/,.
O=C1CCCN2N=C(SCC(=O)Nc3cccc(Cl)c3)SC2=N1,-81.2,.,?,.,.,.
Nc1ncnc2c1c(I)cn2C1OC(CO)C(O)C1O (stereo not given),/,/,/,16µM!,/,?
CCOC(=O)c1ccc(N2C(=O)c3[nH]nc(-c4ccccc4)c3C2c2ccc(CC)cc2)cc1 (stereo not given),-104.6,?,/,?,?,?
CN(C)c1ccc(/C=C/c2ccnc3ccccc23)cc1N,/,/,/,.,/,.
CCOC(=O)C1(Cc2ccc(Cl)cc2)CCN(C(C)Cc2ccc(O)c(OC)c2)CC1 (stereo not given),-63,/,10µM,/,/,/
Cc1cccc(CNc2ncnc3ccc(-c4ccc5c(c4)OCCO5)cc23)c1,-89.2,/,/,/,/,/
COCc1cc(C)nc(OCC(=O)N/N=C/c2ccc(-c3cc([N+](=O)[O-])ccc3C)o2)c1C#N,.,.,.,.,.,.
O=S(=O)(c1ccc(N=C2NN=C(c3cc(F)ccc3F)CS2)cc1)N1CCOCC1,-99,13µM,22µM,?,5µM,.
COC(=O)c1ccccc1NN=Nc1ccccc1[N+](=O)[O-],-101,/,/,.,/,.
CC(C)(O)C1C2OC(=O)C1[C@]1(O)CC3O[C@@]34C(=O)OC2[C@@]14C (stereo not given in full),/,/,/,.,/,.
COc1ccc(C#Cc2c[nH]c(=O)c3cncnc23)cc1OC,/,/,/,.,/,.
CN(C)S(=O)(=O)c1cccc(NC(=O)CSc2nc3ccccc3[nH]2)c1,-61,?,?,.,?,.
Clc1cccc(-c2ccc3ncnc(NCc4cccs4)c3c2)c1,.,/,/,/,/,/
Cc1ccnc(NC(=O)Nc2ccc(F)cc2)c1,.,.,.,/,?,.
COC(=O)C1=C(c2ccc(-c3ccccc3)c(F)c2)C[C@@H]2CC[C@H]1N2C(=O)NCCO,.,/,?,?,/,.
CCN1CCN(C(=O)c2ccc3c(c2)N(Cc2cccc(Cl)c2)C(=O)c2ccccc2S3=O)CC1 (stereo not given),?,.,/,.,/,.
